From PubChem BioAssay (NCI) come the findings set out here.

Test systems include T-47D breast; BT-549 breast; MDA-MB-435 melanoma; SW-620 colon; MCF7 breast; HCT-116 colon; HCC-2998 colon; KM12 colon.
Test in all cases: NCI-60 one-dose screen, 48 h (100 = growth as untreated, 0 = no growth, -100 = all killed)
Holding throughout (details): 10 µM unless noted

The structures appear in SMILES notation. Compounds without any hit were thinned out: in the full panel of roughly 83,000, 20% have a hit.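 Values shown are percent growth following 48 h exposure of cells in 96-well plates to a single concentration of compound; below 10 was considered active.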 Unmarked numbers belong to inactive results. The source made the active and inactive calls.

As for `CC[C@]12C=CCN3CC[C@@]4(c5cc(NC(=O)CCC(=O)O[C@H]6CC[C@H]7[C@@H]8CCC9=CC(=O)CC[C@@H]9[C@H]8CC[C@]67C)c(OC)cc5N(C)[C@H]4[C@@](O)(C(=O)OC)[C@@H]1OC(C)=O)[C@@H]32`, the growth was 53% in the assay with T-47D breast; 77.6% with BT-549 breast; 20.7% with MDA-MB-435 melanoma; 86.9% in the assay on SW-620 colon; 80% in the assay on MCF7 breast; 62.5% in the assay on HCT-116 colon. Moreover, the results for the growth with HCC-2998 colon and in the assay with KM12 colon were 91.9% and 73.1%, respectively.
As for `CCCCC[n+]1ccc(SCC(=O)N(C)c2ccc(Oc3ccccc3)cc2)c2ccccc21`, the growth was 68.5% in the assay with T-47D breast; 130% in the assay on BT-549 breast; 98.1% with MDA-MB-435 melanoma; 86.4% in the assay on SW-620 colon; 95.7% with MCF7 breast; 92.8% with HCT-116 colon. In addition, the growth in the assay on HCC-2998 colon is 100%; in the assay on KM12 colon, 102%.
For the compound `O=C(CSc1nc2sc3c(c2c(=O)n1-c1ccc(Cl)cc1)CCCC3)Nc1nc(-c2cccc(Br)c2)cs1`, the growth in the assay with T-47D breast is 76.9%; in the assay with BT-549 breast, 92.1%; with MDA-MB-435 melanoma, 97.5%; in the assay on SW-620 colon, 78.9%; in the assay on MCF7 breast, 87.4%; in the assay on HCT-116 colon it was 81.6%. In addition, the growth was 107% in the assay on HCC-2998 colon and 83.8% in the assay on KM12 colon.
Turning to `O=C(C[n+]1cccc2ccccc21)c1ccc(O)c(O)c1`, the growth was 42% with T-47D breast; 65.7% in the assay on BT-549 breast; 88.1% with MDA-MB-435 melanoma; 23.8% with SW-620 colon; 21.8% with MCF7 breast; 5.16% (active) in the assay on HCT-116 colon. The growth with HCC-2998 colon is 90.4%; in the assay on KM12 colon it was 100%.
Turning to `COc1ccc(-c2nc(S(=O)(=O)c3ccccc3)c(S(=O)CC(=O)N3CCC(C)CC3)o2)cc1` (configuration not stated), the growth was 15.6% with T-47D breast; 33.5% with BT-549 breast; 57.2% with MDA-MB-435 melanoma; 1.06% (active) with SW-620 colon; 24.3% with MCF7 breast; -55.9% (active) in the assay on HCT-116 colon. Also, the growth with HCC-2998 colon is 90.6%; in the assay on KM12 colon, 68.1%.
For `O=C(CCN1CCCC1)Nc1ccc2c(Nc3ccc(Br)cc3)c3ccccc3nc2c1`, the growth in the assay with T-47D breast was 13.6%; in the assay on BT-549 breast, 47.9%; in the assay on MDA-MB-435 melanoma, -88% (active); in the assay with SW-620 colon it was -64.8% (active); with MCF7 breast it was -66.8% (active); with HCT-116 colon, -57.6% (active). For the same compound, the growth was -73.4% (active) in the assay with HCC-2998 colon and -59.2% (active) with KM12 colon.
`CC/C(=C\c1ccc(OC)cc1)C(=O)c1ccc(OC)cc1`: the growth in the assay on T-47D breast is 85.8%; in the assay on BT-549 breast it was 135%; with MDA-MB-435 melanoma, 73.1%; with SW-620 colon, 94.2%; in the assay with MCF7 breast, 107%; in the assay with HCT-116 colon, 90.8%. In addition, the growth in the assay on HCC-2998 colon is 93.5%; in the assay with KM12 colon, 96.3%.
As to `CC(=O)O[C@H]1Cc2c([nH]c3ccccc23)[C@@H](c2ccc(Cl)cc2)N1C(=O)CCNC(C)(C)C`, the growth with T-47D breast is 74.3%; with BT-549 breast, 53.7%; in the assay with MDA-MB-435 melanoma, 70%; with SW-620 colon, 61.1%; in the assay on MCF7 breast, 34.3%; with HCT-116 colon, 20.8%. Besides, the growth was 60.3% with HCC-2998 colon and 66.6% in the assay on KM12 colon.
As to `CC(c1ccccc1)C(C(=O)c1ccccc1)c1ccccc1` (configuration not stated), the growth is 91.5% in the assay on T-47D breast; 101% with BT-549 breast; 110% in the assay with MDA-MB-435 melanoma; 97.7% in the assay with SW-620 colon; 98% in the assay with MCF7 breast; 74.5% in the assay with HCT-116 colon. Besides, the growth was 93.4% in the assay on HCC-2998 colon and 104% with KM12 colon.
For the compound `CCN1C(=O)/C(=C/C(=O)OC)S/C1=N\NC(=O)c1cc2ccc1/C=C\c1ccc(cc1)/C=C\2`, the growth was 94.2% with T-47D breast; 92.3% in the assay with BT-549 breast; 99.3% in the assay with MDA-MB-435 melanoma; 8.79% (active) in the assay on SW-620 colon; 43.7% in the assay with MCF7 breast; 49.5% with HCT-116 colon. Also, the growth is 105% in the assay on HCC-2998 colon and 85% in the assay with KM12 colon.
As to `Cc1ccc(C(=O)/C(=C/c2ccc([N+](=O)[O-])cc2)SCc2ccc(Cl)cc2)cc1`, the growth in the assay on T-47D breast was 65.2%; in the assay with BT-549 breast, 88.9%; in the assay with MDA-MB-435 melanoma, 78.1%; with SW-620 colon it was -52.1% (active); with MCF7 breast, 12.8%; in the assay on HCT-116 colon it was -59.9% (active). Moreover, the growth is 78.6% with HCC-2998 colon and 44.8% in the assay with KM12 colon.
Take `COc1ccc(/C=C/c2nc(Nc3ccc(S(=O)(=O)Nc4nc(C)cc(C)n4)cc3)c3ccccc3n2)cc1`: the growth is 49.1% with T-47D breast; 87.9% with BT-549 breast; 60.6% in the assay with MDA-MB-435 melanoma; 61.1% with SW-620 colon; 42.2% in the assay with MCF7 breast; 66.4% in the assay with HCT-116 colon. For the same compound, the results for the growth with HCC-2998 colon and in the assay with KM12 colon were 74.9% and 47.5%, respectively.
Turning to `Cn1c2ccccc2c2c3c(c4c5ccccc5n(C)c4c21)C(=O)OC3`, the growth in the assay on T-47D breast was 95.2%; with BT-549 breast it was 97.2%; in the assay on MDA-MB-435 melanoma, 103%; in the assay on SW-620 colon it was 88%; in the assay on MCF7 breast it was 92.1%; in the assay on HCT-116 colon, 93.8%. Moreover, the growth in the assay on HCC-2998 colon was 99.7%; in the assay with KM12 colon, 97.2%.
Consider `COc1ccc(/C=C/c2nc(Nc3ccc(Cl)cc3)c3ccccc3n2)cc1`, for which the growth in the assay on T-47D breast is 49.9%; with BT-549 breast, 93.4%; in the assay with MDA-MB-435 melanoma, 55.3%; in the assay with SW-620 colon it was 48.7%; in the assay with MCF7 breast, 44%; with HCT-116 colon it was 36.1%. Besides, the growth in the assay with HCC-2998 colon was 63.9%; with KM12 colon, 48%.
